Reference: PubChem BioAssay (NCI)
The panel holds about 83,000 compounds, 20% with a hit somewhere; the sample as a whole holds those more often.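 Step 1: grow cells in 96-well plates. Step 2: add test compound at a single concentration. Step 3: incubate 48 h. Step 4: record percent growth.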 Activity calls are given as the source filed them.

Tested on: A498 renal
Experiment: NCI-60 one-dose screen, 48 h (100 = growth as untreated, 0 = no growth, -100 = all killed)
Settings: 10 µM unless noted
Procedure: Growth inhibition of the A498 human tumor cell line is measured as a screen for anti-cancer activity. Cells are grown in 96 well plates and exposed to the test compound for 48 hours. Compounds are tested at a single concentration, which is 10^-5 M for most compounds. The reported endpoint is percent growth (GI% or GIPRCNT), where numbers from 0 - 100% represent growth inhibition, and numbers from -100% - 0 represent cell death. For example, a value of 40 represents 60% growth inhibition. A value of 0 means no net growth occurred over the course of the experiment. A value of -40 indicates 40% of cells at the beginning of the experiment died by the end of the experiment. A value of -100 means all cells are dead at the end of the experiment.
NCI-60 Human Tumor Cell Lines Screen was performed using the standard one-dose NCI protocol, which is described in more detail at https://dtp.cancer.gov/discovery_development/nci-60/default.htm.
Compounds with GIPRCNT values below 10 were considered active. Activity score was based on GIPRCNT using the following formula: […]
Score is 0 for GIPRCNT values of 100 or above, 50 for GIPRCNT values of 0, and 100 for GIPRCNT values of -100.

SMILES | growth
Cc1cc2nc(C(Cl)Cl)nc(-c3ccccc3)n2n1 | 20.8% (inactive)
FC(F)(F)c1cc(N2CCCCC2)nc(NCCCNc2ccnc3cc(Cl)ccc23)n1 | 47.8% (inactive)
COc1ccc(S(=O)(=O)NC2c3ccccc3CC2O)cc1OC (stereo not given) | 92.7% (inactive)
COc1cc2c(c(OC)c1OC)CCC(c1cccc(NC(=O)c3cccc(Cl)c3)c1)O2 (stereo not given) | 63.9% (inactive)
N#C/C(Sc1nc2sc3c(c2c(=O)n1Cc1ccccc1)CCCC3)=C1/SC=C(c2ccc(Cl)cc2)N1c1ccccc1 | 120% (inactive)
NCCCCCNc1noc(Cc2c[nH]c3cc(Br)ccc23)n1 | 16.1% (inactive)
CC(=O)c1ccc(Nc2nccc(-c3ccc(Cl)cc3)n2)cc1 | 7.16% (active)
Cc1ccc(Nc2cc(N)nc(N)n2)cc1 | 105% (inactive)
CC1=C(C(=O)OCc2ccccc2)C(c2ccc3c(c2)OCO3)n2c(nc3ccccc32)N1 (stereo not given) | -10.2% (active)
O=C(Nc1ncc(Cc2ccc(Cl)cc2)s1)C1=NCCCCN1 | 112% (inactive)
O=C(NCCN1CCOCC1)c1cncnc1Nc1ccc2c(ccn2Cc2ccccn2)c1 | 101% (inactive)
O=C1OCC2=C1C(c1cccc(F)c1)c1cc3c(cc1N2CCO)CCC3 (stereo not given) | 5.8% (active)
Cc1[nH]c(C(=O)Nc2ccccc2OC2CCNC2)c(Cl)c1Cl (stereo not given) | 70.7% (inactive)
CCCc1cc(CCC)n2nc(N)nc2n1 | 96% (inactive)
COc1cc(OC)cc(C(=O)Nc2cnc(Nc3ccc(N4CCOCC4)nc3)nc2Oc2ccc(C(F)(F)F)cc2)c1 | 77.7% (inactive)
Cc1nc2sc(C(=O)Nc3ccccc3)c(N)c2cc1C(O)c1ccccc1 (stereo not given) | -8.48% (active)
FC(F)(F)c1cccc(-c2nnn(Cc3cc(-c4cccc(Cl)c4)no3)n2)c1 | 103% (inactive)
COc1ccc(C(=O)/C=C/c2ccc(Cl)cc2)cc1S(N)(=O)=O | 84.6% (inactive)
Cc1[nH]c(C2CC(c3ccc(C(F)(F)F)c(F)c3)=NN2C)c(C)c1C(=O)NCC(F)(F)F (stereo not given) | 30.8% (inactive)
CCCCC/C=C/CCC(=O)N[C@H]1[C@H](Oc2c3cc4cc2Oc2ccc(cc2Cl)[C@@H](O[C@@H]2O[C@H](CO)[C@@H](O)[C@H](O)[C@H]2NC(C)=O)[C@@H]2NC(=O)[C@H](NC(=O)[C@@H]4NC(=O)[C@H]4NC(=O)[C@@H](Cc5ccc(c(Cl)c5)O3)NC(=O)[C@@H](N)c3ccc(O)c(c3)Oc3cc(O)cc4c3)c3ccc(O)c(c3)-c3c(O[C@H]4O[C@H](CO)[C@@H](O)[C@H](O)[C@@H]4O)cc(O)cc3[C@H](C(=O)O)NC2=O)O[C@H](CO)[C@H](O)[C@@H]1O | 102% (inactive)

SMILES | growth
Cn1ccnc1C(=O)/C=C/c1ccc(CC(=O)Nc2cc(F)c(F)c(F)c2)cc1 | 65% (inactive)
COC(=O)c1c(C(=O)OC)c2ccc3c4ncccc4ccc3n2c1C(=O)c1ccc(C)cc1 | 92.8% (inactive)
NC(=N\N=C/c1ccc(Cl)cc1Cl)/C(N)=N\N=C/c1ccc(Cl)cc1Cl | -2.93% (active)
O=[N+]([O-])c1ccc(Oc2cccc3c(Oc4ccc([N+](=O)[O-])cc4[N+](=O)[O-])cccc23)c([N+](=O)[O-])c1 | 108% (inactive)
O=C1/C(=C/c2ccccc2)COc2ccc(O)cc21 | 99.5% (inactive)
c1ccc2[nH]c(-c3ccc(-c4nccc5c4[nH]c4ccccc45)cc3)nc2c1 | 68.7% (inactive)
Cc1ccccc1NC(=O)Cn1cc(CN2CCN(c3ccnc4cc(Cl)ccc34)CC2)nn1 | 84.8% (inactive)
CCN=c1sc2c(n1NC(=O)c1cc3ccc1CCc1ccc(cc1)CC3)C(=O)c1ccccc1C2=O | 51.6% (inactive)
Cc1ccc(S(=O)(=O)c2nc(-c3ccccc3)oc2S(C)=O)cc1 (stereo not given) | 75.9% (inactive)
O=C(N/N=C/c1ccccc1Cl)c1ccccc1Nc1ccnc(C(F)(F)F)c1 | -25% (active)
COC(=O)c1ccc(-n2cc(CCCOS(=O)(=O)c3ccc(F)cc3)nn2)cc1 | 84.4% (inactive)
CCN(CC)CCCC(Nc1c2ccc(Cl)cc2nc2ccc(OC)cc12)c1ccncc1 (stereo not given) | 81.8% (inactive)
CCOC(=O)C#Cc1c(CC(=O)OCC)nnn1[C@H]1O[C@@H](CO)[C@@H]2OC(C)(C)O[C@@H]21 | 111% (inactive)
CNC(=O)c1cc(Oc2ccc3nc(NC(=O)Nc4ccc(F)cc4F)sc3c2)ccn1 | 10.9% (inactive)
C=C(C)[C@@H]1CC[C@]2(COCCCNCCCN)CC[C@]3(C)[C@H](CC[C@@H]4[C@@]5(C)CC[C@H](OCCCN)C(C)(C)[C@@H]5CC[C@]43C)[C@@H]12 | 90.3% (inactive)
CCOC(=O)C1=C(c2ccccc2)N=C2SC=C(c3cccc([N+](=O)[O-])c3)N2C1c1ccc(O)cc1 (stereo not given) | 78.9% (inactive)
N#CSCc1cc(Cl)c(CSC#N)cc1Cl | 104% (inactive)
N#Cc1c(-c2ccc(Cl)cc2)nc(NN=Cc2cccc(Cl)c2)nc1N1CCOCC1 | 42.2% (inactive)
C=C(C)[C@@H]1CC[C@]2(C(=O)NC(C)=O)CC[C@]3(C)[C@H](CC[C@@H]4[C@@]5(C)CCCNC(C)(C)[C@@H]5CC[C@]43C)[C@@H]12 | 88.6% (inactive)
Nc1ncc(-c2ccc3ncnc(N4CCc5cc(F)c(Cl)cc54)c3c2)cc1C=O | -62.8% (active)
